# PubChem BioAssay AID488969 (Vanderbilt High Throughput Screening Facility, 2010)
# Whole data set: some 110,000 compounds, median “z-score” near -0.1, cut for the highest 2% near 2. What follows is part of a selection rich in the highest values, with near analogues and random picks from the rest. The source made the active and inactive calls.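 The calls were made as follows: active = z-score in the third read window above 3 or below -3; inactive = the rest.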
# Target: Metabotropic glutamate receptor 8 (Rattus norvegicus) (UniProt P70579)
# Assay: mGluR8 Gi/Go-coupled signaling modulation – cell-based, rat, thallium flux, HTS, primary screen (AID 488969)
# Conditions: HEK293 rat mGluR8, GIRK (G protein-gated inwardly rectifying potassium channel) thallium flux, FluoZin2; at 10 µM; stronger effect = higher value; submaximal glutamate (EC20) added with thallium
# Chain of Metabotropic glutamate receptor 8 (Rattus norvegicus) (P70579 whole entry, looked up): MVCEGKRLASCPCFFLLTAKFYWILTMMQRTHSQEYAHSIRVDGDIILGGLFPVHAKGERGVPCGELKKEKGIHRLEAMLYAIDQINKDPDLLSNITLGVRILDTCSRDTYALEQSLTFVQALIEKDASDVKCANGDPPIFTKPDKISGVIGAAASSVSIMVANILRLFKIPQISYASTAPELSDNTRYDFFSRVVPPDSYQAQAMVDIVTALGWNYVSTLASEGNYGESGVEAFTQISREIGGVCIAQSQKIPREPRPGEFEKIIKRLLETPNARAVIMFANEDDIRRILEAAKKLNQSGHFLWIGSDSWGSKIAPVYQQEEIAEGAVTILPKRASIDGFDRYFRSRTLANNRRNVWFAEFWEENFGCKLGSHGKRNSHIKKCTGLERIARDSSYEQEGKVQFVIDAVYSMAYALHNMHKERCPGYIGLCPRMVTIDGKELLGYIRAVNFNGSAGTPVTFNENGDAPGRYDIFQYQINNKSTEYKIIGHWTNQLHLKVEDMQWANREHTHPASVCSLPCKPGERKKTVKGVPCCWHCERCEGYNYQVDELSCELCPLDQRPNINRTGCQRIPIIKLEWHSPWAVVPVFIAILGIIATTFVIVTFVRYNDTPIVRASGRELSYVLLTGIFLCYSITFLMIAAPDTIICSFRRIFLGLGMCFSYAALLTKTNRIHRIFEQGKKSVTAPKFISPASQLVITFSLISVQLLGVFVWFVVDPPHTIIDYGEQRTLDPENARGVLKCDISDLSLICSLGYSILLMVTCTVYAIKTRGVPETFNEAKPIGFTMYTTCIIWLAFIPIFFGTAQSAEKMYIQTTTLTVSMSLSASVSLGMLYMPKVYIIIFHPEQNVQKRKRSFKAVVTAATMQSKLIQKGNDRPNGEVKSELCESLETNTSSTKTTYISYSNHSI
row,Structure (SMILES),z-score
1,CC1CCCN(c2nc(-c3cccnc3)nc3scc(-c4ccccc4)c23)C1 (stereo unspecified),-0.0274
2,O=C(Nc1ccc(NC(=S)NC(=O)c2cccs2)cc1)c1ccccc1,-0.193
3,O=C(COc1ccc(Cl)cc1Cl)Nc1nc2n(n1)C(c1ccccc1)CC(=O)N2 (stereo unspecified),-0.56
4,CCN(CC)CCCN1C(=O)c2oc3ccccc3c(=O)c2C1c1cccc(OC)c1OC (stereo unspecified),0.625
5,Cc1cnc(C(=O)Nc2cc(S(=O)(=O)N3CCOCC3)ccc2N2CCN(C)CC2)cn1,0.0173
6,CCc1nnc(NC(=O)CN2CCN(c3cccc(OC)c3)CC2)s1,0.136
7,Cc1cc(N2C(=O)CC(Cc3ccccc3)C2=O)no1 (stereo unspecified),-0.0586
8,CC1(C)CC(=S)Nc2ccccc2S1,7.97 (active)
9,O=C(CN1C(=O)c2cccc3cccc1c23)Nc1ccc(S(=O)(=O)N2CCOCC2)cc1,-0.376
10,Cc1ccc(S(=O)(=O)NCc2c(-c3ccccc3)c3cc(Cl)ccc3[nH]c2=O)cc1,-0.178
11,COc1ccc2occ(C(=O)c3ccc(N=C(C)N(C)C)cc3)c2c1,3.46 (active)
12,COc1cc(NC(=S)Nc2cccc(Cl)c2Cl)c(OC)cc1Cl,0.605
13,CCn1c(-c2cc(-c3cc(OC)ccc3OC)nc3ccccc23)n[nH]c1=S,0.132
14,N#Cc1c[nH]n2c(=O)c3c(nc12)CCCC3,-0.482
15,O=C(CCS(=O)(=O)c1ccc(Br)cc1)Nc1cc(F)ccc1F,-0.0256
16,CCOC(=O)Cn1c(=N)n(CCOc2ccc(OC)cc2)c2ccccc21,2.74

row,Structure (SMILES),z-score
1,O=C(N/N=C/c1ccc[nH]1)c1ccccc1[N+](=O)[O-],-0.104
2,CN(C(=O)COC(=O)C1CCN(S(=O)(=O)c2cccs2)CC1)C1CCS(=O)(=O)C1 (stereo unspecified),0.776
3,N#Cc1cn(-c2ccccc2)nc1-c1cc2ccccc2oc1=O,-0.0371
4,O=S(=O)(c1ccccc1Cl)N1CCCC1c1nc(-c2ccc(Cl)cc2)no1 (stereo unspecified),0.14
5,COc1ccc(-n2c(=O)[nH]cc(C(=O)Nc3ccccc3)c2=O)cc1,0.241
6,COC(=O)c1cccc(NC(=O)NC23CC4CC(CC(C4)C2)C3)c1,-0.16
7,COc1cc(/C=N/NC(=O)C(=O)Nc2ccccn2)ccc1O,-0.198
8,CCc1nc2cc(Cl)c(Cl)cc2[nH]1,2
9,CCC(=O)NC(=S)Nc1ccccc1C(=O)OC,-0.308
10,CC(C)=CC[N+]1(C)CCCCC1,1.14
11,CCSc1nnc(NC(=O)C2CCN(S(=O)(=O)c3ccccc3C(F)(F)F)CC2)s1,-0.565
12,O=C(Nc1ccc2c(c1)OCO2)c1noc2c1CCCCC2,0.597
13,CCC(Oc1ccccc1)C(=O)N1CCN(C(=O)C(CC)Oc2ccccc2)CC1 (stereo unspecified),-0.159
14,FC(F)(F)c1cccc(NC(=S)NC2CCCC2)c1,1.26
15,CC(C)OC(=O)c1c(N)sc2c1CCCC2,2.03
